Test results reported in PubChem BioAssay (NCI).
This is part of a sample that, as a whole, favours compounds with a hit. Of some 83,000 tested, about 20% had one in any assay.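 Growth was measured after 48 h exposure to one concentration of compound in 96-well plates. Values under 10 count as active.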 Active and inactive are the calls of the source.

What was measured:
Assay in all cases: NCI-60 one-dose screen, 48 h (100 = growth as untreated, 0 = no growth, -100 = all killed)
Details in all cases: 10 µM unless noted
NCI-H23 lung = system: NCI-H23 lung
NCI-H226 lung = system: NCI-H226 lung
NCI-H322M lung = system: NCI-H322M lung
HOP-62 NSCLC = system: HOP-62 NSCLC
NCI-H460 lung = system: NCI-H460 lung
HOP-92 NSCLC = system: HOP-92 NSCLC
NCI-H522 lung = system: NCI-H522 lung
A549/ATCC NSCLC = system: A549/ATCC NSCLC
786-0 renal = system: 786-0 renal
COLO 205 colon = system: COLO 205 colon

Measured: growth

O=c1c2c3c(sc2n2cnnc2n1Cc1ccccc1)CCCC3
inactive: NCI-H23 lung 100% | NCI-H226 lung 85% | NCI-H322M lung 104% | HOP-62 NSCLC 119% | NCI-H460 lung 97.7% | HOP-92 NSCLC 89.8% | NCI-H522 lung 79.2% | A549/ATCC NSCLC 91.7% | 786-0 renal 100% | COLO 205 colon 83.3%

CCCCCN(CCCCC)CCCCCCCCN1CCCc2ccccc21
inactive: NCI-H23 lung 76% | NCI-H226 lung 97.6% | NCI-H322M lung 89.9% | HOP-62 NSCLC 109% | NCI-H460 lung 96% | HOP-92 NSCLC 88% | NCI-H522 lung 34.6% | A549/ATCC NSCLC 95.8% | 786-0 renal 96.6% | COLO 205 colon 88.5%

N/C(=N\c1nc2ccccc2[nH]1)NC(=O)Cc1cccc2ccccc12
inactive: NCI-H23 lung 76.5% | NCI-H226 lung 88.7% | NCI-H322M lung 85.3% | HOP-62 NSCLC 108% | NCI-H460 lung 84.4% | HOP-92 NSCLC 64.6% | NCI-H522 lung 63.7% | A549/ATCC NSCLC 69.7% | 786-0 renal 70.4% | COLO 205 colon 90.6%

Fc1cc2[nH]ncc2c2c3c(c(-c4cn[nH]c4C(F)(F)F)nc12)C1CCC3C1 (stereo not given)
active: NCI-H23 lung -4.72% | NCI-H226 lung 4.86% | NCI-H322M lung 0.591% | HOP-62 NSCLC -19.4% | NCI-H460 lung 1.8% | NCI-H522 lung -2.89% | A549/ATCC NSCLC -6.2% | 786-0 renal 2.72% | COLO 205 colon -74.7%
inactive: HOP-92 NSCLC 17.1%

COc1ccc(C(=O)CSc2nccc(Nc3ccc(C(=O)O)cc3)n2)cc1
inactive: NCI-H23 lung 99.2% | NCI-H226 lung 92.8% | NCI-H322M lung 106% | HOP-62 NSCLC 99.7% | NCI-H460 lung 103% | HOP-92 NSCLC 97.4% | NCI-H522 lung 92.9% | A549/ATCC NSCLC 99.7% | 786-0 renal 103% | COLO 205 colon 107%

O=C(O)c1ccccc1C(F)(F)F
inactive: NCI-H23 lung 66.7% | NCI-H226 lung 89.2% | NCI-H322M lung 106% | HOP-62 NSCLC 103% | NCI-H460 lung 102% | HOP-92 NSCLC 88.2% | NCI-H522 lung 72.1% | A549/ATCC NSCLC 16.1% | 786-0 renal 96.2% | COLO 205 colon 102%

CCCCCn1sc(=O)n(Cc2ccc(CNC(=O)OCc3ccc4cccc(O)c4n3)cc2)c1=O
inactive: NCI-H23 lung 25.1% | NCI-H226 lung 21.9% | NCI-H322M lung 41.8% | A549/ATCC NSCLC 20.6%
active: HOP-62 NSCLC -0.186% | NCI-H460 lung 6.42% | HOP-92 NSCLC -52.5% | NCI-H522 lung -49.1% | 786-0 renal -71% | COLO 205 colon -45.2%

COc1ccc2c(c1)C(C)Cc1c(Cl)nc(C)nc1N2C (stereo not given)
active: NCI-H522 lung -17% | COLO 205 colon -20.9%
inactive: NCI-H23 lung 25.8% | NCI-H226 lung 38.6% | NCI-H322M lung 58.8% | HOP-62 NSCLC 29.4% | NCI-H460 lung 12.3% | HOP-92 NSCLC 41.7% | A549/ATCC NSCLC 21.8% | 786-0 renal 38.2%

CCOC(=O)c1nn(C2CCCCO2)c2ccc(NC(=O)Cn3nnc4ccccc43)cc12 (stereo not given)
inactive: NCI-H23 lung 102% | NCI-H226 lung 109% | NCI-H322M lung 96.9% | HOP-62 NSCLC 98.8% | NCI-H460 lung 100% | HOP-92 NSCLC 111% | NCI-H522 lung 102% | A549/ATCC NSCLC 102% | 786-0 renal 90.9% | COLO 205 colon 120%

COC(=O)c1c(C)[nH]c(/C=C2\N=C(c3ccc[nH]3)C=C2OC)c1C
inactive: NCI-H23 lung 10%
active: NCI-H226 lung -16% | NCI-H322M lung -2.96% | HOP-62 NSCLC -17.5% | NCI-H460 lung 4.82% | HOP-92 NSCLC -41.8% | NCI-H522 lung -60.1% | A549/ATCC NSCLC -24.4% | 786-0 renal -27.7% | COLO 205 colon -54.2%

O=C1/C(=C\c2cccn2Cc2ccccc2)c2ccccc2N1c1c(Cl)cccc1Cl
inactive: NCI-H23 lung 68.7% | NCI-H226 lung 53.1% | NCI-H322M lung 54.8% | HOP-62 NSCLC 77.2% | NCI-H460 lung 42.7% | NCI-H522 lung 88.9% | A549/ATCC NSCLC 53.1% | 786-0 renal 89%
active: HOP-92 NSCLC 1.73% | COLO 205 colon -6.31%

Cc1cc(C)nc(SCC(=O)Nc2cccc(N=Cc3ccccc3O)c2)n1
inactive: NCI-H23 lung 98% | NCI-H226 lung 93.8% | NCI-H322M lung 101% | HOP-62 NSCLC 102% | NCI-H460 lung 101% | HOP-92 NSCLC 77.4% | NCI-H522 lung 86.6% | A549/ATCC NSCLC 101% | 786-0 renal 103% | COLO 205 colon 105%

CCOC(=O)COc1c(C)cc(SSc2cc(C)c(OCC(=O)OCC)c(C)c2)cc1C
inactive: NCI-H23 lung 103% | NCI-H226 lung 111% | NCI-H322M lung 105% | HOP-62 NSCLC 109% | NCI-H460 lung 102% | HOP-92 NSCLC 76.8% | NCI-H522 lung 73.8% | A549/ATCC NSCLC 80.2% | 786-0 renal 114% | COLO 205 colon 111%

Cc1ccc(-c2cc(-c3ccc(C)cc3)nc(NCCNc3ccnc4cc(Cl)ccc34)n2)cc1
active: NCI-H23 lung -12% | NCI-H226 lung -59.2% | HOP-62 NSCLC -7.66% | NCI-H460 lung -68.8% | HOP-92 NSCLC -33.9% | NCI-H522 lung -63.6% | A549/ATCC NSCLC -56.5% | 786-0 renal -91.4% | COLO 205 colon -85.8%
inactive: NCI-H322M lung 14.9%

Cc1ccccc1-n1nnc(C(=O)Nc2nc3ccc(F)cc3s2)c1C
inactive: NCI-H23 lung 55.7% | NCI-H226 lung 48.4% | NCI-H322M lung 71.2% | HOP-62 NSCLC 86% | NCI-H460 lung 65.7% | HOP-92 NSCLC 55.7% | NCI-H522 lung 66.4% | A549/ATCC NSCLC 64.5% | 786-0 renal 76.2% | COLO 205 colon 80.5%

O=C1C(Cl)=C(Nc2ccc3cn[nH]c3c2)C(=O)c2ccccc21
inactive: A549/ATCC NSCLC 39.7%
active: NCI-H23 lung -70.1% | NCI-H226 lung -4.83% | NCI-H322M lung -27.4% | HOP-62 NSCLC -6.04% | NCI-H460 lung 4.67% | HOP-92 NSCLC -80.4% | NCI-H522 lung -84.7% | 786-0 renal -99.4% | COLO 205 colon -85.5%

N#C/C(=C(/O)CCCO)c1nc2ccccc2c(=O)[nH]1
inactive: NCI-H23 lung 91.2% | NCI-H226 lung 93.7% | NCI-H322M lung 105% | HOP-62 NSCLC 99% | NCI-H460 lung 111% | HOP-92 NSCLC 84.9% | NCI-H522 lung 95% | A549/ATCC NSCLC 95.3% | 786-0 renal 102% | COLO 205 colon 130%

CC1(C)CC[C@]2(C(N)=O)CC[C@]3(C)C(=CC[C@@H]4[C@@]5(C)C/C(=C/c6ccncc6)C(=O)C(C)(C)[C@@H]5CC[C@]43C)[C@@H]2C1
active: NCI-H23 lung -34.4% [100 µM] | NCI-H226 lung -48.3% [100 µM] | NCI-H322M lung -100% [100 µM] | HOP-62 NSCLC -63.3% [100 µM] | NCI-H460 lung -48.9% [100 µM] | HOP-92 NSCLC -64.7% [100 µM] | NCI-H522 lung -67.4% [100 µM] | A549/ATCC NSCLC -54.2% [100 µM] | 786-0 renal -41.2% [100 µM] | COLO 205 colon -55.3% [100 µM]

O=C(Nc1ccc(Oc2ccc(F)cc2)c(Cl)c1)c1cccnn1
inactive: NCI-H23 lung 62.3% | NCI-H226 lung 55% | NCI-H322M lung 87.6% | HOP-62 NSCLC 84.2% | NCI-H460 lung 76.8% | HOP-92 NSCLC 66.5% | NCI-H522 lung 61.8% | A549/ATCC NSCLC 65.5% | 786-0 renal 105% | COLO 205 colon 112%

CCN(CC)CCSC(=O)C(O)(c1ccccc1)C1CCCC1 (stereo not given)
inactive: NCI-H23 lung 99.4% | NCI-H226 lung 93.1% | NCI-H322M lung 118% | HOP-62 NSCLC 111% | NCI-H460 lung 115% | HOP-92 NSCLC 77% | NCI-H522 lung 86.7% | A549/ATCC NSCLC 85.2% | 786-0 renal 169% | COLO 205 colon 144%

COc1ccc(C(=O)c2nccc3cc(OC)c(OC)cc23)cc1OC
inactive: NCI-H23 lung 51.9% | NCI-H226 lung 97% | NCI-H322M lung 120% | HOP-62 NSCLC 95.3% | NCI-H460 lung 103% | HOP-92 NSCLC 78.5% | NCI-H522 lung 33.4% | A549/ATCC NSCLC 98.3% | 786-0 renal 109% | COLO 205 colon 126%

CS(=O)(=O)c1cccnn1
inactive: NCI-H23 lung 95.8% | NCI-H226 lung 97.4% | NCI-H322M lung 99.7% | HOP-62 NSCLC 103% | NCI-H460 lung 101% | HOP-92 NSCLC 75.5% | NCI-H522 lung 82% | A549/ATCC NSCLC 104% | 786-0 renal 97.2% | COLO 205 colon 131%

Cc1ccc(NC(=O)N[C@@H](Cc2cc(F)cc(F)c2)C(=O)N[C@@H]2C(=O)N3CCC[C@H]3C(=O)N3CCOC[C@H]3C(=O)N[C@@H](C)C(=O)N3C[C@H](C)C[C@H]3C(=O)O[C@H]2C)cc1
inactive: NCI-H23 lung 33.5% | NCI-H226 lung 30.5% | NCI-H322M lung 62.2% | HOP-62 NSCLC 26.7% | NCI-H460 lung 26.4% | HOP-92 NSCLC 39.4% | NCI-H522 lung 37.7% | A549/ATCC NSCLC 27.3% | 786-0 renal 34.1%
active: COLO 205 colon 10%

COc1ccc2nc3c(cc2c1)C(=O)CC(C(F)(F)F)C3 (stereo not given)
active: COLO 205 colon 9.86%
inactive: NCI-H23 lung 50.5% | NCI-H226 lung 39.8% | NCI-H322M lung 37.4% | HOP-62 NSCLC 47.7% | NCI-H460 lung 10.5% | HOP-92 NSCLC 66.2% | NCI-H522 lung 31.1% | A549/ATCC NSCLC 39.3% | 786-0 renal 53.7%

CC(C)CSc1ncnc2nc[nH]c12
inactive: NCI-H23 lung 94.7% | NCI-H226 lung 85.2% | NCI-H322M lung 103% | HOP-62 NSCLC 95.9% | NCI-H460 lung 96.9% | HOP-92 NSCLC 68.8% | NCI-H522 lung 88% | A549/ATCC NSCLC 103% | 786-0 renal 93.8% | COLO 205 colon 101%

Nc1nc(SCc2cccc([N+](=O)[O-])c2)c2[nH]cnc2n1
inactive: NCI-H23 lung 102% | NCI-H226 lung 90% | NCI-H322M lung 91.2% | HOP-62 NSCLC 94.6% | NCI-H460 lung 108% | HOP-92 NSCLC 100% | NCI-H522 lung 81.1% | A549/ATCC NSCLC 97.2% | 786-0 renal 98.1% | COLO 205 colon 114%
